Results on 11 sequences are retold here after publication PMC11006913.

Test in all cases: PBM; 200 nM protein, PBS
Common to all, as to settings: dsDNA, one strand shown

Assay [1] concerns the target HOXB9 (Homo sapiens, UniProt P17482 171-250, T197M).
Assay [2] deals with HOXC9 (Homo sapiens, UniProt P31274 178-260, K195R).
Assay [3] concerns the target HOXC10 (Homo sapiens, UniProt Q9NYD6 254-340).
Assay [4] addresses HOXB9 (Homo sapiens, UniProt P17482 171-250).
For assay [5], the target named is HOXC9 (Homo sapiens, UniProt P31274 178-260).
Sequence of HOXC9 (Homo sapiens, UniProt P31274 178-260) (P31274 178-260): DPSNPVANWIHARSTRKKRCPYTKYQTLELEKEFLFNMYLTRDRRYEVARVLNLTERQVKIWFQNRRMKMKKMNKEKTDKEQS
Assay [6] addresses HOXD13 (Homo sapiens, UniProt P35453 263-343, T313R).
The target of assay [7] is HOXC9 (Homo sapiens, UniProt P31274 178-260, R193K).
Sequence of HOXC9 (Homo sapiens, UniProt P31274 178-260, R193K) (P31274 178-260 R193K): as the sequence (P31274 178-260) above, with R16K counted along it
Assay [8] has as its target HOXD13 (Homo sapiens, UniProt P35453 263-343).
For assay [9], the target named is HOXC10 (Homo sapiens, UniProt Q9NYD6 254-340, K271E).
Sequence of HOXC10 (Homo sapiens, UniProt Q9NYD6 254-340, K271E) (Q9NYD6 254-340 K271E): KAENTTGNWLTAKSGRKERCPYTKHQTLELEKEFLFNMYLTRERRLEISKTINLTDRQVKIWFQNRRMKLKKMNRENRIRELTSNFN
Assay [10] concerns the target HOXD13 (Homo sapiens, UniProt P35453 263-343, T313A).
In assay [11] the target is HOXB9 (Homo sapiens, UniProt P17482 171-250, R186Q).
Sequence of HOXB9 (Homo sapiens, UniProt P17482 171-250, R186Q) (P17482 171-250 R186Q): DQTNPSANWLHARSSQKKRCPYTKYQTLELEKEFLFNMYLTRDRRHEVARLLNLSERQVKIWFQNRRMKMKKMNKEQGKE
The target of assay [12] is HOXC9 (Homo sapiens, UniProt P31274 178-260, R222W).
Sequence of HOXC9 (Homo sapiens, UniProt P31274 178-260, R222W) (P31274 178-260 R222W): as the sequence (P31274 178-260) above, with R45W counted along it
The target in assay [13] is T1, PAX4 (Homo sapiens, UniProt O43316 9-242, R200K).
T1 sequence: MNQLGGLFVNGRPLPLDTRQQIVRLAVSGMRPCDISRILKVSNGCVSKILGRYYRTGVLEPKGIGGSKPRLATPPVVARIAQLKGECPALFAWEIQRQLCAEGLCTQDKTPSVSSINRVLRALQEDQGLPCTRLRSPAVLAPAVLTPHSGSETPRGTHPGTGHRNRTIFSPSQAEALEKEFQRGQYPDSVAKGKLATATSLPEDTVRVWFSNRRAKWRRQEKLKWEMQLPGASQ

Assay [14] concerns the target T2, PAX4 (Homo sapiens, UniProt O43316 9-242, F177V).
T2 sequence: T1 sequence with F169V, K192R

Assay [15] concerns the target T3, PAX4 (Homo sapiens, UniProt O43316 9-242, F177Y).
T3 sequence: T1 sequence with F169Y, K192R

Positions count from the first letter of the chain named.

Sequence of HOXB9 (Homo sapiens, UniProt P17482 171-250, T197M) (P17482 171-250 T197M): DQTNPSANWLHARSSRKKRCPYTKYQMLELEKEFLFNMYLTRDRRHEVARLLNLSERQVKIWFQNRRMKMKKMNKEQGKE
Sequence of HOXD13 (Homo sapiens, UniProt P35453 263-343, T313A) (P35453 263-343 T313A): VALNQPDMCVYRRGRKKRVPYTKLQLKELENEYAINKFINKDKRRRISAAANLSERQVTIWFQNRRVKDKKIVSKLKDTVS
Sequence of HOXC9 (Homo sapiens, UniProt P31274 178-260, K195R) (P31274 178-260 K195R): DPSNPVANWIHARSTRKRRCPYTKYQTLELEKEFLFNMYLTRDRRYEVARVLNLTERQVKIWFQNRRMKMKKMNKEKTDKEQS
Sequence of HOXB9 (Homo sapiens, UniProt P17482 171-250) (P17482 171-250): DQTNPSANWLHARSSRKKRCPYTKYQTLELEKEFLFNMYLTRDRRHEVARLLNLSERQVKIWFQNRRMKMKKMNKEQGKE
Sequence of HOXC10 (Homo sapiens, UniProt Q9NYD6 254-340) (Q9NYD6 254-340): as the sequence (Q9NYD6 254-340 K271E) above, with E18K counted along it
Sequence of HOXD13 (Homo sapiens, UniProt P35453 263-343, T313R) (P35453 263-343 T313R): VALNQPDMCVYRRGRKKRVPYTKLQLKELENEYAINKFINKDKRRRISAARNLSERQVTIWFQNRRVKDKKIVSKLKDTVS
Sequence of HOXD13 (Homo sapiens, UniProt P35453 263-343) (P35453 263-343): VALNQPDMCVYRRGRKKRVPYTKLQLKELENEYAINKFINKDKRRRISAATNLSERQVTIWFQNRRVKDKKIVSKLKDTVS

For ATCATTAA, the binding signal with HOXB9 [1] was 10.3 upbm affinity estimate (log intensity, higher = more binding, comparable within an allelic series); with HOXC9 [2], 12.8 upbm affinity estimate (log intensity, higher = more binding, comparable within an allelic series); with HOXC10 [3], 12.4 upbm affinity estimate (log intensity, higher = more binding, comparable within an allelic series); with HOXB9 [4] it was 12.1 upbm affinity estimate (log intensity, higher = more binding, comparable within an allelic series); in the assay with HOXC9 [5], 12.8 upbm affinity estimate (log intensity, higher = more binding, comparable within an allelic series); with HOXD13 [6] it was 10.7 upbm affinity estimate (log intensity, higher = more binding, comparable within an allelic series). In addition, the binding signal with HOXC9 [7] is 12.8 upbm affinity estimate (log intensity, higher = more binding, comparable within an allelic series); with HOXD13 [8], 11.8 upbm affinity estimate (log intensity, higher = more binding, comparable within an allelic series); with HOXC10 [9], 12.3 upbm affinity estimate (log intensity, higher = more binding, comparable within an allelic series); with HOXD13 [10], 11.7 upbm affinity estimate (log intensity, higher = more binding, comparable within an allelic series); in the assay with HOXB9 [11], 11.8 upbm affinity estimate (log intensity, higher = more binding, comparable within an allelic series); with HOXC9 [12], 11.1 upbm affinity estimate (log intensity, higher = more binding, comparable within an allelic series).

For TCATTAAA, the binding signal with HOXB9 [1] was 10.2 upbm affinity estimate (log intensity, higher = more binding, comparable within an allelic series); with HOXC9 [2], 13 upbm affinity estimate (log intensity, higher = more binding, comparable within an allelic series); with HOXC10 [3], 12.6 upbm affinity estimate (log intensity, higher = more binding, comparable within an allelic series); in the assay with HOXB9 [4], 12.2 upbm affinity estimate (log intensity, higher = more binding, comparable within an allelic series); with HOXC9 [5], 12.9 upbm affinity estimate (log intensity, higher = more binding, comparable within an allelic series); with HOXD13 [6] it was 10.8 upbm affinity estimate (log intensity, higher = more binding, comparable within an allelic series). Moreover, the binding signal in the assay with HOXC9 [7] was 12.9 upbm affinity estimate (log intensity, higher = more binding, comparable within an allelic series); with HOXD13 [8], 11.9 upbm affinity estimate (log intensity, higher = more binding, comparable within an allelic series); with HOXC10 [9] it was 12.4 upbm affinity estimate (log intensity, higher = more binding, comparable within an allelic series); in the assay with HOXD13 [10], 11.7 upbm affinity estimate (log intensity, higher = more binding, comparable within an allelic series); with HOXB9 [11], 12 upbm affinity estimate (log intensity, higher = more binding, comparable within an allelic series); with HOXC9 [12] it was 11.2 upbm affinity estimate (log intensity, higher = more binding, comparable within an allelic series).

On to CCGCCTAG, for which the binding signal in the assay with HOXB9 [1] was 8.4 upbm affinity estimate (log intensity, higher = more binding, comparable within an allelic series); with HOXB9 [4] it was 8.41 upbm affinity estimate (log intensity, higher = more binding, comparable within an allelic series); with HOXB9 [11] it was 8.38 upbm affinity estimate (log intensity, higher = more binding, comparable within an allelic series).

With GGTCATTA, the binding signal is 10 upbm affinity estimate (log intensity, higher = more binding, comparable within an allelic series) in the assay with HOXB9 [1] and 12 upbm affinity estimate (log intensity, higher = more binding, comparable within an allelic series) with HOXC10 [9].

With GACCAGGC, the binding signal was 8.29 upbm affinity estimate (log intensity, higher = more binding, comparable within an allelic series) with HOXB9 [1]; 9.22 upbm affinity estimate (log intensity, higher = more binding, comparable within an allelic series) with PAX4 [13]; 8.23 upbm affinity estimate (log intensity, higher = more binding, comparable within an allelic series) in the assay with HOXB9 [4]; 9.26 upbm affinity estimate (log intensity, higher = more binding, comparable within an allelic series) with PAX4 [14]; 9.29 upbm affinity estimate (log intensity, higher = more binding, comparable within an allelic series) in the assay with PAX4 [15]; 8.26 upbm affinity estimate (log intensity, higher = more binding, comparable within an allelic series) with HOXB9 [11].

As for CGTGCCTC, the binding signal was 8.3 upbm affinity estimate (log intensity, higher = more binding, comparable within an allelic series) with HOXB9 [1]; 10 upbm affinity estimate (log intensity, higher = more binding, comparable within an allelic series) in the assay with HOXC10 [3]; 8.2 upbm affinity estimate (log intensity, higher = more binding, comparable within an allelic series) in the assay with HOXB9 [4]; 9.99 upbm affinity estimate (log intensity, higher = more binding, comparable within an allelic series) with HOXC10 [9]; 8.24 upbm affinity estimate (log intensity, higher = more binding, comparable within an allelic series) with HOXB9 [11].

In the case of CCTGACCC, the binding signal with HOXB9 [1] was 8.77 upbm affinity estimate (log intensity, higher = more binding, comparable within an allelic series); with HOXB9 [4], 8.65 upbm affinity estimate (log intensity, higher = more binding, comparable within an allelic series); in the assay with HOXB9 [11], 8.66 upbm affinity estimate (log intensity, higher = more binding, comparable within an allelic series).

With CGGTTCCC, the binding signal with HOXB9 [1] was 8.58 upbm affinity estimate (log intensity, higher = more binding, comparable within an allelic series); with HOXB9 [4] it was 8.52 upbm affinity estimate (log intensity, higher = more binding, comparable within an allelic series); in the assay with HOXB9 [11], 8.49 upbm affinity estimate (log intensity, higher = more binding, comparable within an allelic series).

Consider ATTAATCG, for which the binding signal with PAX4 [13] is 11.6 upbm affinity estimate (log intensity, higher = more binding, comparable within an allelic series); with PAX4 [14], 10.5 upbm affinity estimate (log intensity, higher = more binding, comparable within an allelic series); in the assay with PAX4 [15], 11.1 upbm affinity estimate (log intensity, higher = more binding, comparable within an allelic series).

Turning to GTCATTAA, the binding signal is 10.4 upbm affinity estimate (log intensity, higher = more binding, comparable within an allelic series) with HOXB9 [1]; 13.1 upbm affinity estimate (log intensity, higher = more binding, comparable within an allelic series) in the assay with HOXC9 [2]; 12.6 upbm affinity estimate (log intensity, higher = more binding, comparable within an allelic series) in the assay with HOXC10 [3]; 12.5 upbm affinity estimate (log intensity, higher = more binding, comparable within an allelic series) with HOXB9 [4]; 13.2 upbm affinity estimate (log intensity, higher = more binding, comparable within an allelic series) in the assay with HOXC9 [5]; 13.1 upbm affinity estimate (log intensity, higher = more binding, comparable within an allelic series) with HOXC9 [7]. The binding signal in the assay with HOXC10 [9] was 12.8 upbm affinity estimate (log intensity, higher = more binding, comparable within an allelic series); with HOXD13 [10], 11.6 upbm affinity estimate (log intensity, higher = more binding, comparable within an allelic series); with HOXB9 [11], 12.2 upbm affinity estimate (log intensity, higher = more binding, comparable within an allelic series); in the assay with HOXC9 [12], 11 upbm affinity estimate (log intensity, higher = more binding, comparable within an allelic series).

ACATTAAT: the binding signal with HOXB9 [1] was 10.1 upbm affinity estimate (log intensity, higher = more binding, comparable within an allelic series); in the assay with HOXC9 [2], 12.7 upbm affinity estimate (log intensity, higher = more binding, comparable within an allelic series); with HOXC10 [3] it was 12.2 upbm affinity estimate (log intensity, higher = more binding, comparable within an allelic series); with HOXB9 [4], 11.9 upbm affinity estimate (log intensity, higher = more binding, comparable within an allelic series); with HOXC9 [5] it was 12.7 upbm affinity estimate (log intensity, higher = more binding, comparable within an allelic series); with HOXC9 [7] it was 12.7 upbm affinity estimate (log intensity, higher = more binding, comparable within an allelic series). For the same sequence, the binding signal with PAX4 [14] is 10.5 upbm affinity estimate (log intensity, higher = more binding, comparable within an allelic series); with HOXC10 [9] it was 12 upbm affinity estimate (log intensity, higher = more binding, comparable within an allelic series); with HOXB9 [11], 11.7 upbm affinity estimate (log intensity, higher = more binding, comparable within an allelic series); with HOXC9 [12], 11 upbm affinity estimate (log intensity, higher = more binding, comparable within an allelic series).
